Shiga toxin inh: Shiga toxin inhibition; Vero cells, Shiga toxin protein synthesis inhibition reporter; actives 9.2% (n = 290,000); inhibition, % at 38.7 µM; in the data active means inhibition mostly above about 28%, no sharp cut-off; inactive means mostly below about 43%; further: 0% is about no effect
NS1 function inh: inhibitors of influenza NS1 protein function | Potency, µM (series often up to 46.1 µM), for the others: at the top dose activity, positive = more growth | AID 2326 | actives 0.4% (n = 270,000); calls by dose curve; further: potency means the concentration at half of the fitted maximal effect; actives are rising curves; nearly all actives have a fitted effect of over 50% in size
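A cell-based growth assay was used: compounds that relieve NS1-induced slow growth of budding yeast raise OD600. Assay medium was yeast nitrogen base with ammonium sulphate and -URA supplement, pH 6.0, with 2% galactose.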
Cycloheximide cs: affects cycloheximide protein synthesis inhibition readout, counter-screen; cell reporter, cycloheximide protein synthesis inhibition counterscreen; AID 2314; max response, %; actives 12% (n = 300,000); in the data active means max response mostly above about 13%, no sharp cut-off; inactive means mostly below about 14%; further: read at 38.3 µM for the half of the compounds with a filed dose; 0% is about no effect
Pf growth 48h: P. falciparum growth inhibition at 48 hours (one generation); actives 5.9% (n = 310,000); P. falciparum luciferase growth in erythrocytes, 48 h; AID 504832; Potency, µM (series often up to 28.7 µM), for the others: top-dose activity change, negative = inhibition, most hits filed as inhibitors; further: potency means the concentration at half of the fitted maximal effect; on the % scale 0 is the no-effect control and ±100 the full control effect
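Read-out is firefly luciferase luminescence from an integrated reporter in P. falciparum, so falling signal marks reduced parasite growth. Infected erythrocytes were at 2% hematocrit and 0.1% parasitemia (final) in Albumax-supplemented RPMI 1640.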
Pf growth 96h: P. falciparum growth inhibition at 96 hour, primary screen for plastid delayed-death inhibitors; P. falciparum luciferase reporter growth, 96 h; Potency, µM (doses to about 28.7 µM), without a hit: at the top dose activity change, negative = inhibition, usual class: inhibitors; actives 6.9% (n = 320,000); further: potency means the concentration at half of the fitted maximal effect; on the % scale 0 is the no-effect control and ±100 the full control effect
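Delayed-death screen, second-generation endpoint: infected erythrocytes, 2% hematocrit, 0.05% parasitemia final; 96 hours at 37 C, 5% CO2; luciferase detection reagent; luminescence decrease equals reduced growth.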
* marks the source's active call; other numbers are inactive results; ? = inconclusive; nt = not tested or not shown; + = active, no number; [ ] = dose if it differs, or a comment. Compounds with a hit are over-represented: about 21% of the library has one in this group of screens. Unless noted, the call rests on the fitted dose curve; in most records, active means well fitted inhibition curve with a large enough effect; inconclusive means small, poorly fitted or top-dose-only effect, or another doubt; inactive means no such curve, though single readings can be large or run the other way.

SMILES	Shiga toxin inh	NS1 function inh	Cycloheximide cs	Pf growth 48h	Pf growth 96h
COc1cc(/C=N/NC(=O)c2cc(-c3ccc4c(c3)OCO4)n[nH]2)ccc1O	36	8%	16*	40%	?
CCCSC1=C(C#N)C(c2ccccc2OCC)CC(=O)N1 (centres undefined)	-13	-6%	-3	?	5.2µM*
Cc1cccc(N2C(=O)N3[C@@H]4c5ccccc5OC[C@@H]4[C@@H](c4ccccc4)[C@]3(C)C2=O)c1	-1	16%	0	?	12µM*
Cc1cccn2c(NC(=O)c3cccs3)c(-c3ccccc3)nc12	-14	-4%	-6	-3%	?
CO/N=C(\C(=O)N[C@@H]1C(=O)N2C(C(=O)O)=C(COC(C)=O)CS[C@H]12)c1csc(N)n1	12	nt	4	nt	nt
O=C(COC(=O)c1ccc(O)cc1)NC1CCCCCC1	nt	nt	nt	8%	26%
Cc1cc(C)c(S(=O)(=O)N(CC(=O)N2CCOCC2)C2CCCCC2)c(C)c1	-9	-18%	-6	?	?
CN(C)S(=O)(=O)c1ccc(N2CCCC2)c(C(=O)Nc2nc3ccc(F)cc3s2)c1	37*	20%	14*	11%	6%
COc1ccc(C(=O)O)cc1S(=O)(=O)N(C)C	16	nt	-1	7%	13%
O=C(Nc1ccc2c3c(cccc13)CC2)c1ccco1	53	-44%	19*	49%	nt
CC(Cc1cccs1)NC(=S)Nc1ccc(F)cc1 (centres undefined)	51*	-20%	10*	-14%	1%
Cc1c(C)c2cc(Cl)c(O)c(CN(C)C)c2oc1=O	-16	-17%	-2	13%	?
CC1CC(c2ccccc2)=Nc2ccccc2N1 (centres undefined)	54*	-2%	46*	40%	25%
CCOc1ccc(N2C(=O)C(CC(=O)Nc3ccccc3)N(Cc3ccccn3)C2=S)cc1 (centres undefined)	16	nt	-3	?	9.3µM*
C#CCOn1c(-n2nc(C)cc2C)nc2ccccc2c1=O	24	2%	4	3%	?
CCOc1ccc2ncc(S(=O)(=O)c3ccccc3)c(N3CCC4(CC3)OCCO4)c2c1	-2	1%	-2	13µM*	10µM*
CC(=O)Nc1ccc(C(=O)N2CCN(C(=O)c3ccco3)CC2)cc1	-25	-7%	-4	-9%	nt
CCN(Cc1nc2ccccc2c(=O)[nH]1)Cc1nc2cc(OC)c(OC)cc2c(=O)[nH]1	0	-17%	-2	?	-10%
CCC(C)c1ccc(C(C)NC(=S)NCc2ccc(F)cc2)cc1 (centres undefined)	-6	1%	-1	?	?
COc1ccc(-n2cnc3cc(NC(=O)c4ccco4)ccc32)cc1	-10	-132%	21	nt	2.3µM*
CCC(=O)Nc1ccc(C(=O)Nc2ccc(OC)cc2[N+](=O)[O-])cc1	26	0%	1	2%	-26%
COc1ccccc1/C=C/C(=O)Nc1nc(N)n(-c2ccccc2)n1	21	1%	-2	14%	141%
COC(=O)c1[nH]c2ccccc2c1NC(=O)CN1CCN(c2cccc(OC)c2)C(C)C1 (centres undefined)	-16	-45%	-1	9.3µM*	nt
CC1CCCC(NC(=S)NC(=O)c2ccccc2Br)C1C (centres undefined)	+	-19%	9	?	?
COc1ccc(S(=O)(=O)N2CCc3ccccc32)cc1[N+](=O)[O-]	-10	-4%	-4	-2%[0.00184 µM]	?
SMILES	Shiga toxin inh	NS1 function inh	Cycloheximide cs	Pf growth 48h	Pf growth 96h
CC(C)C[C@H](NC(=O)c1nc[nH]c1C(=O)NC1CCN(C(=O)OC(C)(C)C)CC1)C(=O)OC(C)(C)C	-9	3%	-2	1.5µM*	2.3µM*
COc1ccc(/C=N/Nc2nonc2N)cc1OC	3	3%	8	3%	?
CCCCN(C(=O)CCC(=O)O)C1CC(=O)N(c2ccc(OCCC)cc2)C1=O (centres undefined)	-4	-7%	-1	0%	8%
O=C(NCCc1c[nH]c2ccccc12)c1cncc(Br)c1	23	nt	12	31%	?
O=C(c1ccccc1)N1CCN(S(=O)(=O)c2cccc(NS(=O)(=O)c3ccccc3)c2)CC1	3	nt	13	-5%	52%
CCC(C)NS(=O)(=O)c1ccc(S(=O)(=O)N2CC=C(c3ccc(F)cc3)CC2)cc1 (centres undefined)	-1	2%	-1	-28%	-5%
CCCCN(Cc1ccccc1)C(=O)CCN1C(=O)C2C3C=CC(C3)C2C1=O (centres undefined)	-3	5%	6	-21%	19%
CC1CN(C(=O)C2CC(=O)N(c3ccc(Cl)cc3)C2)CC(C)O1 (centres undefined)	-7	4%	-3	19%	-1%
O=C(c1ccccc1Cl)N1CCc2ccccc2C1	17	-5%	9	-24%	nt
CCN(C(=O)COC(=O)CSc1ccccc1)c1c(N)n(Cc2ccccc2)c(=O)[nH]c1=O	nt	nt	nt	31%	61%
COc1cc2c(cc1OC)CN(C(=O)CSc1nnc(C)s1)CC2	-7	0%	-1	10%	nt
CCC(C)(C)n1nnnc1C(c1ccncc1)N1CCC(C)CC1 (centres undefined)	1	-5%	-3	-24%	5%
COc1ccc(-c2csc3nc(-c4cccnc4)nc(Cl)c23)cc1OC	-8	2%	4	12µM*	6.6µM*
Cn1c2ccccc2c(=O)c2cc(C#Cc3ccccn3)ccc21	11	6%	23*	144%	?
O=C(NC1=NCCS1)Nc1ccccc1	65*	-2%	36*	337%	88%
CC(=O)Nc1ccc(SCc2csc(C)n2)cc1	47*	15%	14	?	?
CCOC(=O)c1cnc2c(C)cccc2c1NCCCN1CCOCC1	-5	-5%	7	?	?
CCC(C)c1ccc(OCc2ccc(C(=O)O)o2)cc1 (centres undefined)	105*	-41%	71*	325%	-9%
Cc1cc(NC(=O)CCC(=O)N(c2cccc(F)c2)C(C(=O)NC2CCCC2)c2ccc(C)o2)no1 (centres undefined)	6	-1%	0	-13%	?
O=C(/C=C/c1ccccc1[N+](=O)[O-])Nc1cccnc1	45*	-5%	36*	135%	178%
COc1ccc2c(c1)NC(=O)CC(c1ccccc1)=N2	66*	-11%	38*	nt	107%
N/C(=N\OC(=O)CSc1ccccc1)c1ccccn1	99*	-1%	79*	90%	?
Cc1cc(Nc2ccccc2F)n2ncnc2n1	-5	?	0	10%	26%
CN(C)S(=O)(=O)c1cccc(NC(=O)CSc2nc3ccccc3n2-c2ccccc2)c1	-7	-16%	6	?	?
Cc1ccc(C)c(NC(=O)CCN2C(=O)C3CC=CCC3C2=O)c1 (centres undefined)	nt	nt	nt	-17%	-24%
SMILES	Shiga toxin inh	NS1 function inh	Cycloheximide cs	Pf growth 48h	Pf growth 96h
COc1ccc2cc(OCC(=O)NNC(=O)Nc3ccc(C(C)=O)cc3)ccc2c1	48	-6%	21*	-4%	22%
COc1ccc(N(C)S(=O)(=O)c2cccc(C(=O)Nc3nc(C)cs3)c2)cc1	nt	nt	nt	13µM*	?
Cc1ccnc(NS(=O)(=O)c2ccc(NC(=O)c3c(-c4ccccc4Cl)noc3C)cc2)n1	2	13%	1	7%	6%
Cc1c(OCC(=O)N(C)c2ccccc2)ccc2c3c(c(=O)oc12)CCC3	74*	-37%	24*	?	?
C=C(C)COc1ccc2c(CC)cc(=O)oc2c1	49	-13%	22*	36%	-20%
CC(=O)N1CCN(c2ccc(NC(=O)c3ccc4ccccc4c3)cc2)CC1	7	-4%	26*	-26%	-26%
O=C(C[n+]1cccc(CNC(=O)c2ccc(OC(F)F)cc2)c1)Nc1ccc(SC(F)F)cc1	9	6%	2	1.7µM*	0.17µM*
O=C1NC(=O)/C(=C/C(=O)N2CCOCC2)S1	1	1%	-2	-1%	0%
Cc1ccccc1C(=O)NC1CCS(=O)(=O)C1 (centres undefined)	-8	0%	7	2%	nt
